About 900 (1.7%) of roughly 53,000 compounds showed an effect of 50% or more. The sample holds strong results, similar compounds and a random draw of the others, so the mix is not that of the screen.
Each molecule was assayed on Mycobacterium tuberculosis (assay: Cornell - Phenotypic assay to identify agents that inhibit growth of Mycobacterium tuberculosis). Conditions: 10 mM as filed; unlikely as a test dose.
Assay type: functional
Set-up: scale not given: direction of the effect not stated beside the values

SMILES | Percent Effect [%]
Cl.O=C(NC1CCCC1)c1ccnc(C2CCNCC2)c1 | 56.56
O=C(c1cc(-c2cccs2)cs1)N1CCSCC1 | 48.33
Cl.O=C(NCCn1nc(C2CCNC2)c2cccnc21)c1ccccc1 (stereo not drawn) | -53.35
CCCn1nnnc1CN(c1ccc(N2CCOCC2)cc1)C(C)C | 100.7
CCn1cc(CNC(=O)C(C)C)cn1 | 7.058
CS(=O)(=O)N[C@H]1CCO[C@]2(CCN(C(=O)c3ccccn3)C2)C1.O=C(O)C(F)(F)F | 4.539
Cc1cc(C)nc(N2CCC(C(=O)O)(n3ccc(C(C)(C)C)n3)CC2)n1 | 67
Cc1cnc(CN(C)Cc2cccc(OC(F)(F)F)c2)cn1 | -8.651
Cc1nn(C)c(N2CCCN(C)CC2)c1CNC(=O)CC1CCCC1 | 23.58
Cc1cc(C(=O)CN2CCN(c3nccs3)CC2)c(C)n1C1CC1 | 7.889
COc1cccc(NC(=O)N2CC[C@@H]3CN(C)S(=O)(=O)[C@@H]3CC2)c1 | -43.46
CN(C)[C@H]1CCCCN(C(=O)c2cccc(N3CCS(=O)(=O)CC3)c2)C1 | -27.17
c1cc(C2CCN(c3cnccn3)CC2)ncn1 | 5.379
COc1c(CC2CC(C(=O)O)=NO2)c(Br)c2c(c1OC)OCO2 (stereo not drawn) | 14.91
Cc1cccc(-c2nc(CN3CC(n4nc(C)cc4C)C3)no2)c1 | 18.28
COc1cccc(OC)c1CNC(Cc1ccsc1)c1ccc(C)cn1 (stereo not drawn) | 62.45
COc1ccccc1OCC(=O)NS(=O)(=O)c1ccccc1Br | 29.83

SMILES | Percent Effect [%]
O=C(c1cncs1)N1CCC(c2cnccn2)CC1 | 7.442
CCOc1ncccc1CNC(=O)NCCNC(=O)c1ccco1 | 0.1336
CNc1ncc(C(=O)N2CCOC(C(=O)N3CCCCCC3)C2)cn1 (stereo not drawn) | -4.246
CC(Oc1ccc2c(c1)OCO2)C(=O)N1CCC(c2ncc[nH]2)CC1 (stereo not drawn) | -2.052
CC(C)NC(=O)Cn1ccc2c(Cl)cccc21 | 18.88
COc1ncc(C(=O)NCc2ccc(Br)cc2)cn1 | 25.41
Cc1cc(-c2cnc(N3CCOCC3)nc2-c2cccnc2C)on1 | 6.202
CCOc1ccc(S(=O)(=O)NC(=O)c2c(C)noc2C(C)C)cc1 | 49.48
O=C(CCn1cccn1)N1CC[C@@H](c2ccc3ccccc3c2)[C@H](O)C1 | -1.48
COc1ccccc1CNC(=O)C1=NN(c2ccc(C)cc2)C(=O)CN1 | 59.16
CC(C)CCC(=O)N(C)CC(=O)Nc1ccc(Br)cn1 | -12.94
COCC(=O)N(Cc1ccc2[nH]ccc2c1)C1CC1 | 26.94
O=C(c1cnc(O)cn1)N1C[C@@H]2CC[C@H](C1)N(Cc1ccccc1)C2 | 9.482
O=C(O)C(F)(F)F.c1cnc(N2CCC3(CC2)CN(CC2CC2)c2ccccc23)nc1 | 32.03
CCN(Cc1ccccc1)S(=O)(=O)C1CCS(=O)(=O)CC1 | 11.98
Cc1cccc(NC(=O)C2CCc3ccccc3N2)c1.Cl (stereo not drawn) | 44.23
